Assay results reported in PubChem BioAssay AID1233 (SRMLSC, 2008).
Measured potencies and affinities stand elsewhere. Unmarked numbers belong to inactive results.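 How the source made its calls: active means a dose-response curve fit returns a half-maximal inhibitory concentration, extrapolated values included; inactive means the fit returns no such concentration.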

The molecules below were run against HMG-CoA reductase [Enterococcus faecalis] (UniProt Q9FD70) (assay: class II HMG-CoA reductase inhibition potency – biochemical, Enterococcus faecalis, confirmation (AID 1233;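 further: 0% = full reaction carrier wells and 100% = background wells lacking mevalonate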)). Conditions: purified E. faecalis HMGR, NADPH absorbance 340 nm kinetics; series mostly up to 100 µM; inhibition: at the top concentration.

SMILES	inhibition
Cc1cc(C)nc(NC(=O)CCCC(=O)O)c1	-1.66%
COC(=O)c1sccc1-c1ccc(C(=O)Nc2cccnc2)o1	-1.88%
Cc1ccccc1NC(=O)Cn1nnc(S(=O)(=O)c2ccc(C(C)(C)C)cc2)c1N	-8.15%
COc1ccc(C/C(C)=N/NS(=O)(=O)c2ccc(Br)cc2)cc1	-5.94%
Cc1ccc2nc(-c3sc4nc(C)ccc4c3N)[nH]c2c1	-3.66%
C=CCn1c(Oc2ccccc2)nc2c1c(=O)n(C)c(=O)n2C	0.56%
Cn1nc([N+](=O)[O-])nc1Sc1nnnn1-c1ccc(C(=O)O)cc1	-3.35%
Cc1cccc(OCC(=O)NNC(=O)CCc2ccccc2)c1	-2.38%
Cc1ccc(SC(=O)COc2ccc(C)c(C)c2)cc1	-1.62%
O=C(NCC1CCCO1)C(c1cccs1)N(Cc1cccs1)C(=O)Cn1nnc(-c2cccs2)n1 (stereo not drawn)	-6.06%
Cc1cc(N2C(=O)C(O)=C(C(=O)c3ccco3)C2c2cccnc2)no1 (stereo not drawn)	-1.8%
Cc1ccsc1/C=C1/NC(=O)N(Cc2ccc(F)cc2)C1=O	-7.22%
Cc1ccc(NC(=O)CCc2ccc(S(=O)(=O)N3CCOCC3)cc2)c(C)c1	-6.25%
Cc1ccccc1Nc1nnc(SCc2nc3ccccc3c(=O)[nH]2)s1	-11.1%
Cc1ccc(/C=C/S(=O)(=O)NCC(=O)O)cc1	0.69%
C=CCNC(=O)C(=O)NN=C1CCN(C)CC1	-0.09%
CCN1C(=O)/C(=C\C=C\c2ccccc2[N+](=O)[O-])SC1=S	-12.6%
Cc1ccc(S(=O)(=O)N(C)C)cc1NC(=O)COC(=O)CCC(=O)c1cccs1	-2.47%
COc1cc(OC)cc(C(=O)N[C@H](C(=O)OCn2nnc3ccccc3c2=O)C(C)C)c1	11.6%

SMILES	inhibition
O=C(Nc1ccccn1)c1cccc(S(=O)(=O)N2CCOCC2)c1	-7.13%
Cc1csc(NC(=O)c2cnccn2)n1	0.35%
CCCCc1c(O)nc(SCC(=O)c2ccccc2)[nH]c1=O	-0.69%
COc1cc2c(cc1OC)CN(C(C)C(=O)N1CCc3ccccc31)CC2 (stereo not drawn)	-8.07%
O=c1c(OC2OC(CO)C(O)C(O)C2O)c(-c2ccc(O)c(O)c2)oc2cc(O)cc(O)c12 (stereo not drawn)	-3.08%
Cc1[nH]nc2c1C(c1ccsc1)C1=C(CC(C)(C)CC1=O)N2 (stereo not drawn)	-5.51%
O=C(O)CCC(=O)NNC(=O)c1ccc(Br)cc1	-1.69%
O=C(COc1ccccc1C(=O)N/N=C\c1ccc(O)c(O)c1)N/N=C/c1ccc(O)c(O)c1	4.43%
O=C(Nc1ccc(N2CCOCC2)c(Cl)c1)c1ccc([N+](=O)[O-])o1	-10.3%
O=C(COC(=O)/C=C/c1ccco1)Nc1ccc(F)cc1Cl	-0.84%
COc1cc(C#N)ccc1OCC(=O)c1ccc2c(c1)OCCO2	-2.62%
COc1ccc(OC)c(NC(=O)NNC(=O)CCCOc2ccc(Cl)cc2C)c1	-2.73%
CCN(CC)C(=S)NC(=O)c1cccnc1	-4.89%
Nc1ccc(C(=O)Nc2ccc(OC(F)(F)C(F)F)c(NC(=O)c3ccc(N)cc3)c2)cc1	-4.86%
O=C(/C(=C/c1ccc(Cl)cc1)c1nc2ccccc2[nH]1)c1ccccc1	-2.1%
CC(=O)NC(Cc1cccc(F)c1)C(=O)NC1CCN(c2ncccc2[N+](=O)[O-])CC1 (stereo not drawn)	-11.6%
O=C1CC(c2ccccc2)CC2=C1CN(C1CCCCC1)CN2 (stereo not drawn)	-1.51%
O=C(Nc1cccnc1)c1ccc(COc2ccccc2Cl)o1	-0.17%
CCSc1nnc(NC(=O)CN2C(=O)C3CC=CCC3C2=O)s1 (stereo not drawn)	-6.44%
